Screens deposited in PubChem by several laboratories.
The list is not random: actives were taken first. Their share in the collection is about 3.7%.
tim23-1 inh – growth inhibitors of tim23-1 mutant yeast, primary screen, luminescence, uHTS | inhibition, % at 20 µM | AID 463212, 2010 | S. cerevisiae tim23-1 growth, BacTiter-Glo luminescence, 24 h | 1.3% of 330,000 active;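 active = growth inhibition of the mutant yeast at or above 50%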;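 also: temperature-sensitive mutant grown at 25 °C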
tim10-1 inh – growth inhibitors of tim10-1 mutant yeast, primary screen, luminescence, uHTS; S. cerevisiae tim10-1 ts strain growth, BacTiter-Glo, 24 h; inhibition, % at 20 µM; 2.2% of 330,000 active;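 active = inhibition of at least 40%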;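 also: mutant grown at 25 °C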
PfHsp90 yeast 2 – growth inhibition of PfHsp90-expressing yeast, primary screen, antimalarial PfHsp90 inhibitor project, S. cerevisiae, BacTiter-Glo luminescence, single point, set 2. BacTiter-Glo ATP, 48 h; yeast lacking PDR1 and PDR3 efflux regulators. inhibition, % at 9.4 µM. 0.32% of 310,000 active. AID 504621, 2011;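 active = every replicate shows inhibition above about 80%, whatever the replicate mean, limit read from the data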
Rce1 inh – yeast Rce1p protease inhibitors, primary screen, biochemical, fluorescence, cell-free homogeneous; yeast membranes, quenched prenylated peptide cleavage fluorescence; calls only; 0.27% of 290,000 active; AID 2563, 2010;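 active = fall in fluorescence gain of 50% or more versus controls, with final raw signal at or below 3038400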
Target sequence (Q03530 whole entry, looked up): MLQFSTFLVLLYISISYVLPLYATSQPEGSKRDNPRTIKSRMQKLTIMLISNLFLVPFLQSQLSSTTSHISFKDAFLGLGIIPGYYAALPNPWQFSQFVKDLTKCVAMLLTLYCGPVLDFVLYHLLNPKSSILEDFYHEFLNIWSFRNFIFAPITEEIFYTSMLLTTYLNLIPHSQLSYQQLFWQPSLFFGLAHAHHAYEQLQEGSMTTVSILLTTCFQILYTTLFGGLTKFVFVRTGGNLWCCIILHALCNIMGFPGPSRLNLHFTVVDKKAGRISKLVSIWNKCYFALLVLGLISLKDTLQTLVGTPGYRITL
TIM10 inh – growth inhibitors of isogenic TIM10 control yeast, primary screen, counter-screen for tim10-1 yeast inhibitor project, luminescence, uHTS; S. cerevisiae TIM10 strain growth, BacTiter-Glo luminescence, 24 h; inhibition, % at 10 µM; 1.4% of 330,000 active; AID 463195, 2010;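 active = inhibition of 40% or more at the single tested concentration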;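 also: wild-type TIM10 isogenic control strain grown at permissive 25 °C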
tim10-1 confirm – growth inhibitors of tim10-1 mutant yeast, confirmation, single concentration, luminescence, S. cerevisiae; shares compounds with tim10-1 inh; S. cerevisiae tim10-1 ts strain growth, BacTiter-Glo, 24 h; inhibition, % at 20 µM; 56% of 7,400 active;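 active = inhibition of yeast growth at or above a set limit in either of two repeat tests at 20 µM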;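 also: tim10-1 mutant grown at permissive 25 °C to find synthetic lethal compounds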
tim10 confirm – growth inhibitors of wild-type TIM10 yeast, confirmation, counter-screen for tim10-1 synthetic lethality project, single concentration, luminescence, S. cerevisiae. shares compounds with TIM10 inh. S. cerevisiae tim10 strain growth, BacTiter-Glo luminescence, 24 h. inhibition, % at 10 µM. 63% of 4,600 active. AID 463215, 2010;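 active = inhibition of yeast growth at or above a set limit in either of two replicates at 10 µM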; also: this counterscreen used the strain with wild-type TIM10
tim23-1 conf – tim23-1 mutant yeast growth inhibitors, confirmation, luminescence, single concentration | shares compounds with tim23-1 inh | S. cerevisiae tim23-1 growth, BacTiter-Glo luminescence, 24 h | inhibition, % at 20 µM | 83% of 4,400 active;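 active = inhibition above about 39% in either of two replicate wells at 20 µM, limit read from the data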;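 also: temperature-sensitive tim23-1 mutant grown at 25 °C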
Of the large screens only hits and unclear results are named; the others gave an inactive call (follow-up assays come after a bar, where shown).

O=[N+]([O-])c1ccc2[nH]c3c(c2c1)CCCC3	tim23-1 inh 66.3, tim10-1 inh 64.8 | tim10-1 confirm 57.0 | tim23-1 conf 66.5
COc1cc(-c2nc3ccccn3c2/N=C/c2cccc(F)c2)ccc1O	none
CCCCc1ccc(/C=C(\C#N)C(N)=S)s1	tim23-1 inh 70.9, tim10-1 inh 55.6, TIM10 inh 53.0 (no result: Rce1 inh) | tim10-1 confirm 55.3 | tim10 confirm 60.5 | tim23-1 conf 57.5
Cc1nc2sc(C(c3ccc(F)cc3)N3CCN(C(=O)c4ccco4)CC3)c(O)n2n1 (configuration not stated)	none
CCOC(=O)C(C(=O)OCC)C(C(=O)OCC)N1CCOCC1 (configuration not stated)	tim23-1 inh 56.8, tim10-1 inh 62.7, TIM10 inh 68.0 (no result: PfHsp90 yeast 2) | tim10-1 confirm 60.4 | tim10 confirm 71.0 | tim23-1 conf 59.0
O=C(Nc1ccc(OCC(F)(F)C(F)F)c(C(F)(F)F)c1)c1ccccc1O	tim23-1 inh 54.4, tim10-1 inh 81.4, TIM10 inh 62.0 | tim10-1 confirm 75.8 | tim10 confirm inactive | tim23-1 conf 68.8
C(=N\Nc1ncnc2ccccc12)/c1ccccc1	none
O=c1c2c([N+](=O)[O-])cc([N+](=O)[O-])cc2nc2ccccn12	tim23-1 inh 85.5, tim10-1 inh 41.7 (no result: Rce1 inh) | tim10-1 confirm 67.8 | tim23-1 conf 87.2
CCCCCCC(=O)N(O)C1CC(=O)N(Cc2ccccc2)C1=O (configuration not stated)	tim10-1 inh 44.9, TIM10 inh 42.6 | tim10-1 confirm 40.7 | tim10 confirm inactive
CN(CC(=O)O/N=C(\N)c1ccccn1)S(=O)(=O)c1ccc(Br)cc1	none
Cc1ccnc(NC(=O)Nc2ccc(Br)cc2Cl)c1	none (no result: Rce1 inh)
N/C(=N\OC(=O)C1CCCCC1)c1ccc(Br)cc1	tim23-1 inh 68.0, tim10-1 inh 60.7, TIM10 inh 44.7 | tim10-1 confirm 55.3 | tim10 confirm 66.0 | tim23-1 conf 75.3
CCOc1cc(/C=N/NC(=O)C(N)=O)cc(Br)c1O	none
CC(=O)c1ccccc1Oc1nc(CN2CCOCC2)nc2scc(-c3cccs3)c12	none
CCN(CC)c1ccc2c(Cl)c(Br)c(=O)oc2c1	tim23-1 inh 64, tim10-1 inh 60, TIM10 inh 72 (no result: PfHsp90 yeast 2) | tim10-1 confirm 59 | tim10 confirm 68 | tim23-1 conf 78
Cc1nn(-c2ccc(F)cc2)c(C)c1NS(=O)(=O)c1ccc(Cl)cc1	tim10-1 inh 48.2, TIM10 inh 50.9 | tim10-1 confirm 39.9 | tim10 confirm inactive
N/C(=N\OC(=O)c1cccs1)c1cccc(Br)c1	tim23-1 inh 79.7, tim10-1 inh 57.3, TIM10 inh 89.9 | tim10-1 confirm 59.0 | tim10 confirm 86.2 | tim23-1 conf 51.2
N/C(=N\OC(=O)c1cccs1)c1ccccc1	tim23-1 inh 71.1, tim10-1 inh 65.1, TIM10 inh 69.8 | tim10-1 confirm 62.6 | tim10 confirm 36.0 | tim23-1 conf 67.2
C/C(=N\NC(=O)c1ccccc1NC(=O)c1ccc(Cl)cc1)c1ccncc1	tim23-1 inh 95, tim10-1 inh 96, TIM10 inh 96 | tim10-1 confirm 97 | tim10 confirm 96 | tim23-1 conf 100
O=C(COc1ccc(-c2nnco2)cc1)Nc1c(Cl)cccc1C(F)(F)F	none (no result: PfHsp90 yeast 2)
Cc1ccc(CNc2ncnc(N)c2[N+](=O)[O-])cc1	none
S=C(NCCC(c1ccccc1)c1ccccc1)Nc1ccccc1Cl	none
Cc1ccc(C)c(NC(=O)CCc2nnc3ccc(N4CCCCC4)nn23)c1	none
Cc1[nH]nc2c1C(c1ccc(-c3ccccc3C#N)o1)C(C#N)=C(N)O2 (configuration not stated)	tim23-1 inh 86, tim10-1 inh 56 | tim10-1 confirm 55 | tim23-1 conf 68
Cc1ccc(NC(=O)CCSc2ccccn2)cc1	none
Cc1cc(C)c2sc(NC(=O)C3=COCCO3)nc2c1	tim23-1 inh 53.1, tim10-1 inh 44.9, TIM10 inh 42.7 | tim10-1 confirm 35.2 | tim10 confirm inactive | tim23-1 conf 40.1
CC(C)(C)C1CCC(=NOC(=O)c2ccc(F)cc2)CC1 (configuration not stated)	tim23-1 inh 67, tim10-1 inh 45, TIM10 inh 85 | tim10-1 confirm inactive | tim10 confirm 83 | tim23-1 conf 62
COc1ccccc1C/C(N)=N/OC(=O)COc1cccc(C)c1C	tim23-1 inh 70.0, tim10-1 inh 63.2, TIM10 inh 52.7 | tim10-1 confirm 67.8 | tim10 confirm 46.3 | tim23-1 conf 61.7
COC(=O)c1c(NC(=O)c2ccc([N+](=O)[O-])o2)sc2c1CCN(C(C)C)C2	tim23-1 inh 90.7, tim10-1 inh 90.9, TIM10 inh 93.8 | tim10-1 confirm 91.0 | tim10 confirm 97.7 | tim23-1 conf 91.9
CCC(C)(C)NC(=O)c1ccc2c(c1)N(CC(=O)NC1CCCC1)C(=O)C(C)(C)O2	none
Cc1cccc2c1NC(=O)C21N2CCCC2C(C(=O)c2ccc3ccccc3c2)C12C(=O)Nc1ccccc12 (configuration not stated)	tim23-1 inh 50.9, tim10-1 inh 46.5, TIM10 inh 42.6 (no result: PfHsp90 yeast 2) | tim10-1 confirm 71.3 | tim10 confirm 65.5 | tim23-1 conf 57.2
Cc1noc2ncnc(Sc3ccc(Cl)cc3)c12	tim23-1 inh 58.3, tim10-1 inh 50.7 (no result: PfHsp90 yeast 2) | tim10-1 confirm 56.8 | tim23-1 conf 49.5
NC(=S)N/N=C\c1c2ccccc2cc2ccccc12	none (no result: tim23-1 inh, tim10-1 inh, Rce1 inh, TIM10 inh)
COc1ccc(CCNc2ncnc3c2c(C)c(C)n3CCO)cc1OC	none
CCOC(=O)C1CCN(C(=O)CCCNC(=O)Cn2cnc3sc(C)c(C)c3c2=O)CC1	none
O=C(Nc1ccccc1Cl)c1ccc(Cl)cc1Cl	none
Cc1csc(NC(=O)Cn2nc(C)c([N+](=O)[O-])c2C)n1	none
Cc1cnccc1CN(C)Cc1cn(C)nc1-c1cccc(Cl)c1	none
O=C(/C(N=Nc1cccc([N+](=O)[O-])c1)=C(/O)c1ccc(Br)cc1)C(F)(F)F	tim23-1 inh 61.8, tim10-1 inh 61.7 (no result: PfHsp90 yeast 2) | tim10-1 confirm 61.5 | tim23-1 conf 73.1
COc1ccc(NC(=O)c2cccnc2NCCc2ccccc2)cc1	none
